In PubChem BioAssay (NCATS):
Several values for one entry are separate records, joined by “and”; a condition that tells them apart may be missing. Equal values may be shown once. Results filed as inconclusive are left out. Activity calls are given as the source filed them. Unless noted, the call rests on the fitted dose curve; in most records, active means well fitted curve in the direction sought with a large enough effect; inconclusive means small, poorly fitted or top-dose-only effect, or another doubt; inactive means no such curve, though single readings can be large; an effect the other way counts as inactive or inconclusive.

Experiments:
[1] = molecular target: Ubiquitin carboxyl-terminal hydrolase 1 (Homo sapiens) (UniProt O94782); experiment: Inhibitors of USP1/UAF1: Pilot qHTS (AID 504865); further: nearly all actives have a fitted effect of over 35% in size; further: potency means the concentration at half of the fitted maximal effect
Chain of Ubiquitin carboxyl-terminal hydrolase 1 (Homo sapiens) (O94782 whole entry, looked up): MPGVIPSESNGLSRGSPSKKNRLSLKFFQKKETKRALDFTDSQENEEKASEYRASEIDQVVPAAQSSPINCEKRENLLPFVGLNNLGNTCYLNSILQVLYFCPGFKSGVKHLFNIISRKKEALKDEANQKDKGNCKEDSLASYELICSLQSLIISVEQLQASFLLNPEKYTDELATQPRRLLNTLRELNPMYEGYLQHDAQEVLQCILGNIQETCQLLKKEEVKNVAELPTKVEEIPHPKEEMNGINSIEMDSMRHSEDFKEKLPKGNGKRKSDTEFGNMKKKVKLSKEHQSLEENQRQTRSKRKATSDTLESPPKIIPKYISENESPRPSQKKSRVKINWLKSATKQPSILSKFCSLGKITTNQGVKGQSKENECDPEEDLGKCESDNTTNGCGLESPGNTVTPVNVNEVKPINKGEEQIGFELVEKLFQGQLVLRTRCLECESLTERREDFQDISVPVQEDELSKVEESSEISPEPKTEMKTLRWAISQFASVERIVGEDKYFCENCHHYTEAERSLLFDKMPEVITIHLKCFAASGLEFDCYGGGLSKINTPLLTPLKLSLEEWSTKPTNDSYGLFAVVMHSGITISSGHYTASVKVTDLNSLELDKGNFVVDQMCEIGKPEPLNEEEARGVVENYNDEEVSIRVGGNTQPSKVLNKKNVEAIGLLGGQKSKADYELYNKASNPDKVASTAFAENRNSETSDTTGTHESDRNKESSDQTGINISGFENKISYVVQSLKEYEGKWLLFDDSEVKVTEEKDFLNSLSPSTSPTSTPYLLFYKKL
In short: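 Enzyme-free wells gave the negative control, while test wells held 1nM USP1/UAF1 preincubated with compound for 15 min at room temperature. Ub-Rho at 150nM final started the reaction, and fluorescence at 480/540 nm was recorded kinetically.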

[2] = molecular target: Peptidyl-prolyl cis-trans isomerase NIMA-interacting 1 (Homo sapiens) (UniProt Q13526); experiment: qHTS Validation Assay to Find Inhibitors of Pin1 (AID 504536; active means well fitted inhibition curve with a large enough effect in the polarisation, with a control signal flat, not every such curve was filed as active; the % refers to the polarisation;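 further: 0% = full Pin1 enzyme wells and -100% = no-enzyme wells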)
Chain of Peptidyl-prolyl cis-trans isomerase NIMA-interacting 1 (Homo sapiens) (Q13526 whole entry, looked up): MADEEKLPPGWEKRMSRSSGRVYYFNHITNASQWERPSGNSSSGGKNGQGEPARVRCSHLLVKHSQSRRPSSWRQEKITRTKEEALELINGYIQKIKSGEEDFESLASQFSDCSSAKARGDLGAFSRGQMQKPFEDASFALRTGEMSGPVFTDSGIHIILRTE
In short: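 Fluorescence polarization competition: compounds (titration) displace HiFluor-488-labeled Pin1-1b peptide from Pin1 (0.3 uM final) in pH 7.5 HEPES buffer with DTT, 10 min at room temperature; %Activity normalized to no-enzyme wells, curves fitted.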

[3] = molecular target: Phosphoglycerate kinase, glycosomal (Trypanosoma brucei brucei) (UniProt P07378); experiment: qHTS Validation Assay to Find Inhibitors of Phosphoglycerate Kinase (AID 504547);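 further: control wells lack PGK and mark full inhibition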
In short: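 Compounds are pinned into the substrate/PGK mixture, and GAPDH (100nM final) is added to start the reaction by producing 1,3-BPG. After 60 minutes at room temperature, Kinase-Glo Plus is added and luminescence is measured 10 minutes later.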

[4] = molecular target: phosphoglycerate mutase (Leishmania major) (UniProt Q4Q090); experiment: qHTS Validation Assay to Find Inhibitors of Phosphoglycerate Mutase (AID 504548); further: series mostly up to about 58 µM; on the % scale 0 is the no-effect control and ±100 the full control effect
Chain of phosphoglycerate mutase (Leishmania major) (Q4Q090 1-553): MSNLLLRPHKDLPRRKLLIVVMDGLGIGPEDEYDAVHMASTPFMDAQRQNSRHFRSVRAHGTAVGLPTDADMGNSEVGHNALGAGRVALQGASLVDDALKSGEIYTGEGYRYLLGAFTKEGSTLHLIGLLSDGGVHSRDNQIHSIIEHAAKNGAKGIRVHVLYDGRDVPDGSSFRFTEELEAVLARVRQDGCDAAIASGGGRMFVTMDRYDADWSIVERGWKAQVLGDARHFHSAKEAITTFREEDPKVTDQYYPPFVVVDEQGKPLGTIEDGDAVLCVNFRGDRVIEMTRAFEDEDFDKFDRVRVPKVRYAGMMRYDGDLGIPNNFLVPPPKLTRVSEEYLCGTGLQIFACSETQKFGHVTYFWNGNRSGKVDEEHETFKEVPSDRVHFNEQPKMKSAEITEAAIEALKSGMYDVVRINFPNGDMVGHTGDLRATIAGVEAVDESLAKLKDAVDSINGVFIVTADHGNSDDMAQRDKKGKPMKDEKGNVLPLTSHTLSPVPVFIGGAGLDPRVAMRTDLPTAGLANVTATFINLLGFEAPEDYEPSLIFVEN
In short: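 Lm PGAM 1.25nM final; 100 mM TEA pH 7.6, 5 mM MgCl2, 0.01% Tween-20; 45 min RT; Kinase-GloPlus, 10 min; end-point luminescence. Enzyme-free wells as negative controls.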

[5] = qHTS for Inhibitors of ATXN expression: Validation of Cytotoxic Assay (AID 588349); further: on the % scale 0 is the no-effect control and ±100 the full control effect
In short: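 Cytotoxicity counter-screen: HEK293 cells exposed to compound titrations, 72 hr, 37 degrees C. Read-out is intracellular ATP (CellTiter Glo luminescence) as a viability measure.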

[6] = qHTS for Inhibitors of ATXN expression: Validation (AID 588378); further: nearly all actives have a fitted effect of over 75% in size; further: potency means the concentration at half of the fitted maximal effect
In short: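 After a 2 h attachment and 24 h compound incubation, HEK293-ATXN2-FFLuc wells are read for fluorescence at 405 nm excitation/525 nm emission as a viability measure, then for Bright-Glo luminescence reflecting ATXN2 expression.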

[7] = molecular target: DNA dC->dU-editing enzyme APOBEC-3G (Homo sapiens) (UniProt Q9HC16); experiment: qHTS for inhibitors of Vif-A3G interactions: Validation (AID 588379); further: 0% is about no effect
In short: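 Yellow fluorescence (Ex 488, Em 500-530) of Vif-coexpressing HeLa A3G-eYFP cells, scanned by Acumen cytometer, reports blocked A3G degradation. Cells plated at 700/well overnight at 37 deg C before compound addition, then a further overnight compound incubation at 37 deg C.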

[8] = molecular target: Peroxisome proliferator-activated receptor gamma (Homo sapiens) (UniProt P37231); experiment: qHTS assay for small molecule agonists of peroxisome proliferator-activated receptor gamma signaling (AID 588536; active means well fitted curve in the direction sought with a large enough effect in the signal ratio, with a control signal flat, not every such curve was filed as active; the % refers to the signal ratio;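 further: 0% = DMSO basal wells and 100% = rosiglitazone at 2 µM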)
Chain of Peroxisome proliferator-activated receptor gamma (Homo sapiens) (P37231 whole entry, looked up): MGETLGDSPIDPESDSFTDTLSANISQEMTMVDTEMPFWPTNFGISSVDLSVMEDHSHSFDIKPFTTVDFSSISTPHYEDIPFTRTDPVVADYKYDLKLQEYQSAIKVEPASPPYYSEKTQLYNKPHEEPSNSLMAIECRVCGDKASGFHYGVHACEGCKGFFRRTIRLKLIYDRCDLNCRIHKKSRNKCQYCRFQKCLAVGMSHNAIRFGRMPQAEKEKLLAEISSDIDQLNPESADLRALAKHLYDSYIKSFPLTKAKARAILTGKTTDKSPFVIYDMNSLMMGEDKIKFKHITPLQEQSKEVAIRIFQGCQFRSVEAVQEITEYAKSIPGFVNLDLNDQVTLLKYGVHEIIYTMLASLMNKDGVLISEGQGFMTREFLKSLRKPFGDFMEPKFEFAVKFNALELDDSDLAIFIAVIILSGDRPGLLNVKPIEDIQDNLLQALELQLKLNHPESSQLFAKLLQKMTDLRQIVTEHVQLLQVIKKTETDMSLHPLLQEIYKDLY
In short: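 Compound treatment: 16 h, 37 C, HEK293 GeneBLAzer cells. Detection: CCF4, 2 h RT. Values: Hill-fit EC50, efficacy as % of 2 uM rosiglitazone.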

[9] = molecular target: Estrogen receptor (Homo sapiens) (UniProt P03372); experiment: qHTS assay for small molecule agonists of estrogen receptor alpha signaling (AID 588514; calls by dose curve;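 further: 0% = vehicle only and 100% = reference agonist; nearly all actives have a fitted effect of over 70% in size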)
Chain of Estrogen receptor (Homo sapiens) (P03372 whole entry, looked up): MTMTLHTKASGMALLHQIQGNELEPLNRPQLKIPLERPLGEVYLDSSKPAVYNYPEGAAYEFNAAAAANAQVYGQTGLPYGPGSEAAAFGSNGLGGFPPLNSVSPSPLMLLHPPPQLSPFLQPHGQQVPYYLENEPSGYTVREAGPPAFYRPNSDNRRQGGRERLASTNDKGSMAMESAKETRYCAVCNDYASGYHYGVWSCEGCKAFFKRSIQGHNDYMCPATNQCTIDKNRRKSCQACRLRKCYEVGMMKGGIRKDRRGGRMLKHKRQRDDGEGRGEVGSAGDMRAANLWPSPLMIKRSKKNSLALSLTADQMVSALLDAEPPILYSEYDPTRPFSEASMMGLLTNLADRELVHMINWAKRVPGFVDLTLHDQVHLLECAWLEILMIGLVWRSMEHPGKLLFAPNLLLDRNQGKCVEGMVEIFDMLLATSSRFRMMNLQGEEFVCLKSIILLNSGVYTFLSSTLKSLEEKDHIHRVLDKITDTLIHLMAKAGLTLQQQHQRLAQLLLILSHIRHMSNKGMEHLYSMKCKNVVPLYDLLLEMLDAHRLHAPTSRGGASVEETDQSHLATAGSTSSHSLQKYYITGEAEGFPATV
In short: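 Read-out: CCF4 fluorescence from a beta-lactamase reporter in ER-alpha-UAS-bla HEK 293 cells after 18 hrs of compound exposure at 37 C. Normalized to 20 nM 17-beta-estradiol (100%) and DMSO (0%).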

[10] = molecular target: Bile acid receptor (Homo sapiens) (UniProt Q96RI1); experiment: qHTS assay for small molecule antagonists of farnesoid X receptor signaling (AID 588526; calls by dose curve; further: on the % scale 0 is the no-effect control and ±100 the full control effect)
Chain of Bile acid receptor (Homo sapiens) (Q96RI1 whole entry, looked up): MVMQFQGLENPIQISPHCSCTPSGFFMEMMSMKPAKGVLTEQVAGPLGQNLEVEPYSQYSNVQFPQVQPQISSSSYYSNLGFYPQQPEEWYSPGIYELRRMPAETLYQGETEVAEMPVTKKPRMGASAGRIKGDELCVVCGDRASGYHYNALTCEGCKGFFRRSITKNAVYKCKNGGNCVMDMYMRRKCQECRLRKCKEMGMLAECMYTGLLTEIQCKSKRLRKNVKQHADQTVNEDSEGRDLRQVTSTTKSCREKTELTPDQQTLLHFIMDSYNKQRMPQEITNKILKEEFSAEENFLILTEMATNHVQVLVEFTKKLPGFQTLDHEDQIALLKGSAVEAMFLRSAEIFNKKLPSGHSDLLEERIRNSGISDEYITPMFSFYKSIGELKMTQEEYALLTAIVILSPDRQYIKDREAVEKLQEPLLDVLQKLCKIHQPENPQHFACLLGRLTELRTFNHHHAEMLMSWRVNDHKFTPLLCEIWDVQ
In short: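 Antagonist mode: titrated compounds tested against chenodeoxycholic acid stimulation (normalized to 50 uM CDCA and DMSO) in GeneBLAzer HEK293T cells for 16 h. Beta-lactamase read by CCF4 fluorescence; IC50 from Hill fits.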

[11] = molecular target: Glucocorticoid receptor (Homo sapiens) (UniProt P04150); experiment: qHTS assay for small molecule agonists of glucocorticoid receptor signaling (AID 588532; active means well fitted curve in the direction sought with a large enough effect in the signal ratio, with a control signal flat; the % refers to the signal ratio;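 further: 100% = dexamethasone at 0.1 µM and 0% = DMSO only wells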); conditions: HeLa MMTV-bla, beta-lactamase ratio, agonist, 18 h; stronger effect = higher value; percent of dexamethasone control, DMSO zero
In short: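 Cells were plated and rested 3-5 h at 37 C, compounds were added in titration and incubated 18 h, then CCF4 substrate was loaded for 2 h at RT before reading blue/green fluorescence. EC50 came from Hill-equation fitting.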

[12] = molecular target: Glucocorticoid receptor (Homo sapiens) (UniProt P04150); experiment: qHTS assay for small molecule antagonists of glucocorticoid receptor signaling (AID 588533; active means well fitted inhibition curve with a large enough effect in the signal ratio, with a control signal flat, not every such curve was filed as active; the % refers to the signal ratio; further: on the % scale 0 is the no-effect control and ±100 the full control effect)
In short: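 Antagonist-mode qHTS: compound titrations added to GRE-bla HeLa cells, then dexamethasone 2 nM final; 18 h, 37 C. CCF4 FRET fluorescence normalized to dexamethasone and DMSO; IC50 from Hill fit.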

[13] = qHTS assay for small molecule antagonists of peroxisome proliferator-activated receptor delta signaling (AID 588535; active means well fitted inhibition curve with a large enough effect in the signal ratio, with a control signal flat, not every such curve was filed as active; the % refers to the signal ratio;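 on max response: cells co-treated with a PPAR-delta agonist as stimulator during compound exposure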); conditions: HEK293T PPARd-UAS-bla, beta-lactamase FRET ratio, 18 h; 460 nm channel
In short: (§1)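 Beta-lactamase reporter read-out (405 nm excitation, 460/530 nm emission) after CCF4 loading for 2 hrs at RT. HEK293T PPAR-delta-UAS-bla cells, 2% charcoal/dextran FBS, compounds for 18 hrs at 37 C. Hill fit gave IC50 and efficacy.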

[14] = molecular target: Peroxisome proliferator-activated receptor delta (Homo sapiens) (UniProt Q03181); experiment: as above
Chain of Peroxisome proliferator-activated receptor delta (Homo sapiens) (Q03181 whole entry, looked up): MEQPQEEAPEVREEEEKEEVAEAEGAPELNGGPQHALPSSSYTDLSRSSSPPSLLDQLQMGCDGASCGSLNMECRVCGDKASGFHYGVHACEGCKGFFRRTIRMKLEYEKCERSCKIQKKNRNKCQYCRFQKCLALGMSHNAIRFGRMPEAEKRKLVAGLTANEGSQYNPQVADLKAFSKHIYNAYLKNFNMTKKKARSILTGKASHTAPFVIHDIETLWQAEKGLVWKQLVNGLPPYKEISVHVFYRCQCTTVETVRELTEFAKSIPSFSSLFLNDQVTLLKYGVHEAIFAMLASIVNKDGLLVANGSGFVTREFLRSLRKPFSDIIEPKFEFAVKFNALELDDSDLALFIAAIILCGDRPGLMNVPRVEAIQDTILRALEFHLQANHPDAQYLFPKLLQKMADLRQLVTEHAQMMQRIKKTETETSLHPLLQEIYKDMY
In short: as §1

[15] = molecular target: Peroxisome proliferator-activated receptor gamma (Homo sapiens) (UniProt P37231); experiment: qHTS assay for small molecule antagonists of peroxisome proliferator-activated receptor gamma signaling (AID 588537; active means well fitted inhibition curve with a large enough effect in the signal ratio, with a control signal flat, not every such curve was filed as active; the % refers to the signal ratio;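 further: reporter cells co-stimulated with 50 nM rosiglitazone agonist during compound treatment; % of control where 0% means no effect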)
In short: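 Read-out: CCF4 fluorescence (ex 405, em 460/530 nm) after 2 h at RT. Cells were HEK293 carrying a UAS-bla reporter and treated 16 h at 37 C with compound plus rosiglitazone (50 nM final). Normalized to rosiglitazone and DMSO.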

[16] = molecular target: Vitamin D3 receptor (Homo sapiens) (UniProt P11473); experiment: qHTS assay for small molecule antagonists of vitamin D receptor signaling (AID 588541; calls by dose curve)
Chain of Vitamin D3 receptor (Homo sapiens) (P11473 whole entry, looked up): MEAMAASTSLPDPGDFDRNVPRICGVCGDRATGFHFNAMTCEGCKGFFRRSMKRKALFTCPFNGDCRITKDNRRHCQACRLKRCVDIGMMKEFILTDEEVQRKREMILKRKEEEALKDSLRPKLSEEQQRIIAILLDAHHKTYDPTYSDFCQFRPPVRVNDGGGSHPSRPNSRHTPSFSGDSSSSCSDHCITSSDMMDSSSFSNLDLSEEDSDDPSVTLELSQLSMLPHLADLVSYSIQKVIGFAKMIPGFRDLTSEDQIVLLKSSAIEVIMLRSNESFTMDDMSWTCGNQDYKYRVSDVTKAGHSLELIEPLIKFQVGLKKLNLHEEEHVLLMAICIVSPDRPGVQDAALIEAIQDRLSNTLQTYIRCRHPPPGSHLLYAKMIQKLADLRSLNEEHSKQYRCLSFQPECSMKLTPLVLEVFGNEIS
In short: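 VDR-UAS-bla HEK293T cells in 2% charcoal-stripped FBS were stimulated with 1-alpha,25-dihydroxyvitamin D3 (3 nM final) plus compound for 16 h at 37 C. The beta-lactamase CCF4 readout was normalized to 50 nM agonist and DMSO, and Hill fits gave IC50.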

[17] = molecular target: Vitamin D3 receptor (Homo sapiens) (UniProt P11473); experiment: qHTS assay for small molecule agonists of vitamin D receptor signaling (AID 588543; calls by dose curve;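 further: 0% = DMSO basal and 100% = reference agonist control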)
In short: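 Measured: β-lactamase reporter activity (CCF4, 405 nm excitation, 460/530 nm emission) in HEK293T VDR-UAS-bla cells after 16 h compound exposure at 37 °C. Normalization against 50 nM 1α,25-dihydroxyvitamin D3 and DMSO; Hill-fit EC50.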

[18] = molecular target: Androgen receptor (Homo sapiens) (UniProt P10275); experiment: qHTS assay for small molecule agonists of androgen receptor signaling (AID 588515; active means well fitted curve in the direction sought with a large enough effect in the signal ratio, with a control signal flat; the % refers to the signal ratio; further: on the % scale 0 is the no-effect control and ±100 the full control effect); conditions: AR-UAS-bla HEK293, beta-lactamase ratio, agonist 16 h; stronger effect = higher value
Chain of Androgen receptor (Homo sapiens) (P10275 whole entry, looked up): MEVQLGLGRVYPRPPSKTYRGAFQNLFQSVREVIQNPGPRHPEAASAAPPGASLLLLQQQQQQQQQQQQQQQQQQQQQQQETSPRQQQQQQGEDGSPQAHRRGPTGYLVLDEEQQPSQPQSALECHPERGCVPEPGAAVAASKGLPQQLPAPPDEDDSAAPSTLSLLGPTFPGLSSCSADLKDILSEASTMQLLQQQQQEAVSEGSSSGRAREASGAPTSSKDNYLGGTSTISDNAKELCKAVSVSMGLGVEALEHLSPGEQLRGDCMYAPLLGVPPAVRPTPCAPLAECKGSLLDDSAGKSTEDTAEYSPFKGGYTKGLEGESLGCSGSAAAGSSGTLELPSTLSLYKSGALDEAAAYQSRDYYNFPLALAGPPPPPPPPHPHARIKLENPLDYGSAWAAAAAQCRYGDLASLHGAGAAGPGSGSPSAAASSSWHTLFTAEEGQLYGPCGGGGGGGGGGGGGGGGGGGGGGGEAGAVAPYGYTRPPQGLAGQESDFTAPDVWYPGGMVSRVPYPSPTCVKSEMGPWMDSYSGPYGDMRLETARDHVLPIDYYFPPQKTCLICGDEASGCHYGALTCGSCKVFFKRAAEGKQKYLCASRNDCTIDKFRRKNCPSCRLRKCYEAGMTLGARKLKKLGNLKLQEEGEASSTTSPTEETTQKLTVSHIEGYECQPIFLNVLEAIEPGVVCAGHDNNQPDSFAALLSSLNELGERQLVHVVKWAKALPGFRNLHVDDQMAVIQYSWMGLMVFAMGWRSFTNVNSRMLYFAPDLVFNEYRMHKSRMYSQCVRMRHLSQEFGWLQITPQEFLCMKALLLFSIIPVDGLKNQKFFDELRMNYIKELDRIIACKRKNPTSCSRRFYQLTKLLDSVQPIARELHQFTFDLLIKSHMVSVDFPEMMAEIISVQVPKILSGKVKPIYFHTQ
In short: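 Stimulation of an AR-responsive β-lactamase reporter in GripTite HEK293 cells was measured after 16 h compound exposure at 37 °C, via CCF4 fluorescence after 2 h RT. EC50 from Hill fits, normalized to R1881 at 30 nM.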

[19] = molecular target: Androgen receptor (Homo sapiens) (UniProt P10275); experiment: qHTS assay for small molecule antagonists of androgen receptor signaling (AID 588516; active means well fitted curve in the direction sought with a large enough effect in the signal ratio, with a control signal flat, not every such curve was filed as active; the % refers to the signal ratio; further: on the % scale 0 is the no-effect control and ±100 the full control effect)
In short: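 Compounds tested in titration against 10 nM R1881 in AR-responsive bla reporter HEK 293 cells; CCF4 fluorescence (460/530 nm) after 16 h exposure gave IC50 and efficacy.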

[20] = molecular target: Estrogen receptor (Homo sapiens) (UniProt P03372); experiment: qHTS assay for small molecule antagonists of estrogen receptor alpha signaling (AID 588513; active means well fitted curve in the direction sought with a large enough effect in the signal ratio, with a control signal flat, not every such curve was filed as active; the % refers to the signal ratio; further: on the % scale 0 is the no-effect control and ±100 the full control effect)
In short: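 Antagonist-mode qHTS in ER-alpha-UAS-bla HEK 293 cells: compound titration, 0.5nM estradiol for 18 h, CCF4 fluorescence, Hill-derived IC50.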

CC(=O)OCC[N+](C)(C)C
inactive: Potency [1]

NC(N)=NCCCCN=C(N)N
inactive: outcome [2] | outcome [3] | outcome [4] | Potency [1] | outcome [5] | Potency [6] | outcome [7]

O=C1NC(c2cccc([N+](=O)[O-])c2)=CCN1c1ccccc1O
inactive: outcome [2] | outcome [3] | outcome [4] | Potency [1] | outcome [5] | Potency [6] | outcome [7]

O=[N+]([O-])c1ccc(-c2nc(-c3ccc(F)cc3)c(-c3ccncc3)[nH]2)cc1
inactive: outcome [3] | outcome [4] | outcome [5] | Potency [6]

CN(C)c1cc2c(Nc3ccc4c(cnn4Cc4ccccc4)c3)ncnc2cn1
inactive: outcome [2] | outcome [3] | outcome [4]

Nc1ncnc2nc[nH]c12
inactive: Potency [1]

C1N2CN3CN1CN(C2)C3
inactive: Potency [1]

CN1CCC(Nc2ncc3ncnc(Nc4ccc(F)c(Cl)c4)c3n2)CC1
inactive: Potency [1]

COC(=O)C1=CO[C@@H](O)[C@@H]2C(CO)=CC[C@H]12
inactive: outcome [2] | outcome [3] | outcome [4] | Potency [1] | outcome [5] | Potency [6]

COc1cccc2c1[C@@H]1CN(CCCCn3c(=O)[nH]c4c(sc5ncc(-c6ccccc6)nc54)c3=O)C[C@@H]1CO2
inactive: outcome [2] | outcome [3] | outcome [4] | Potency [1]

CCCCCCCCCCCCCCCC[N+](C)(C)Cc1ccccc1
active: Potency [1] 50.1 µM

Nc1ncnc2n[nH]c(Nc3ccc(F)cc3)c12
inactive: outcome [2] | outcome [3] | outcome [4] | Potency [1] | outcome [5]

CN(C(=O)C(Cl)Cl)c1ccc(OC(=O)c2ccco2)cc1
inactive: Potency [1]

Nc1ccc2cc3ccc(N)cc3nc2c1
inactive: Potency [1]

Clc1ccc2c(c1)N=C(N1CCNCC1)c1ccccc1N2
active: Potency [6] 12.6 µM
inactive: outcome [2] | outcome [3] | outcome [4] | outcome [7]

O=C(CCCCC(=O)Nc1c(I)cc(I)c(C(=O)O)c1I)Nc1c(I)cc(I)c(C(=O)O)c1I
inactive: Potency [1]

N[C@@H](Cn1ccc(=O)c(O)c1)C(=O)O
inactive: outcome [2] | outcome [3] | outcome [4] | Potency [1] | outcome [5] | Potency [6]

Cc1nn(-c2ccccc2)c(C)c1/C=N/N1CCN(Cc2ccccc2)CC1
inactive: outcome [2] | outcome [3] | outcome [4] | outcome [5] | Potency [6]

CC(C)N(CCC(=O)c1ccc2ccccc2c1)Cc1ccccc1
inactive: outcome [2] | outcome [3] | outcome [7]

CCOC(=O)NNc1nncc2ccccc12
inactive: Potency [1]

COc1ccccc1N1CCN(CCN2C(=O)CC3(CCCC3)CC2=O)CC1
inactive: outcome [2] | outcome [3] | outcome [4] | Potency [1] | outcome [5] | Potency [6] | outcome [7]

O=S(=O)(O)c1ccc2nc(-c3ccccc3)[nH]c2c1
inactive: Potency [1]

O=C1NC(=O)/C(=C/c2ccc3c(c2)OC(F)(F)O3)S1
inactive: outcome [2] | outcome [3] | outcome [4] | Potency [1] | outcome [5] | Potency [6]

Cn1cnc2c(NCc3ccccc3)nc(NCCO)nc21
inactive: outcome [2] | outcome [3] | outcome [4] | Potency [1] | outcome [5] | Potency [6] | outcome [7]

Cc1ccc2c(Cl)cc(Cl)c(O)c2n1
inactive: Potency [1]

CCN(CC)CCNC(=O)c1ccc(NS(C)(=O)=O)cc1
inactive: outcome [2] | outcome [3] | outcome [4] | Potency [1] | outcome [5] | Potency [6]

C[N+](C)(C)CCO
inactive: outcome [2] | outcome [3] | outcome [4] | Potency [1] | outcome [5] | Potency [6]

OC(CCCN1CCCCC1)(c1ccccc1)c1ccccc1
inactive: Potency [1]

CN1CCCN(C(c2ccccc2)c2ccc(Cl)cc2)CC1 (configuration not stated)
inactive: Potency [1]

Brc1ccc([C@H]2CN3CCSC3=N2)cc1
inactive: outcome [3] | outcome [4] | Potency [1] | outcome [5] | Potency [6]

CCCCCCCCCCCCCC[N+](C)(C)C
active: Potency [1] 50.1 µM

Nc1c2ccccc2nc2ccccc12
inactive: Potency [1] | outcome [8]

COC(=O)c1c(Cl)c(Cl)c(C(=O)OC)c(Cl)c1Cl
-8.5%: max response [13]
inactive: Potency [1] | outcome [9] | outcome [10] | activation [11] -1.01% | outcome [12] | outcome [14] | outcome [15] | outcome [16] | outcome [17]

c1ccc2occc2c1
inactive: outcome [10] | outcome [8] | outcome [16] | outcome [17]

O=C(Oc1ccccc1)c1cccc(C(=O)Oc2ccccc2)c1
inactive: outcome [10] | activation [11] -8.17% | outcome [12] | outcome [14] | outcome [15] | outcome [16] | outcome [17]
22.4%: max response [13]

CCN(CC)CCOc1ccc(/C(=C(\Cl)c2ccccc2)c2ccccc2)cc1
inactive: activation [18] -16% | outcome [19] | activation [11] 7.97% | outcome [12] | outcome [17]

NCC(=O)O
inactive: Potency [1] | outcome [7]

CC(C)C(C)(C)C(C)(C)C(C)(C)S
inactive: outcome [20] | outcome [9] | activation [18] -7.25% and 10.8% | outcome [19] | outcome [14] | outcome [8] | outcome [15] | outcome [16] | outcome [17]
5.05% and 21.4%: max response [13]
